GIRK2 activ: opens human GIRK2 potassium channels; P48051; HEK293-GIRK2 thallium flux, Thallos fluorescence, MPD; calls only for hits at 25 µM; hit rate 0.05% among 63,000; AID 1259325; call rule not given here
Target sequence (P48051 whole entry, looked up): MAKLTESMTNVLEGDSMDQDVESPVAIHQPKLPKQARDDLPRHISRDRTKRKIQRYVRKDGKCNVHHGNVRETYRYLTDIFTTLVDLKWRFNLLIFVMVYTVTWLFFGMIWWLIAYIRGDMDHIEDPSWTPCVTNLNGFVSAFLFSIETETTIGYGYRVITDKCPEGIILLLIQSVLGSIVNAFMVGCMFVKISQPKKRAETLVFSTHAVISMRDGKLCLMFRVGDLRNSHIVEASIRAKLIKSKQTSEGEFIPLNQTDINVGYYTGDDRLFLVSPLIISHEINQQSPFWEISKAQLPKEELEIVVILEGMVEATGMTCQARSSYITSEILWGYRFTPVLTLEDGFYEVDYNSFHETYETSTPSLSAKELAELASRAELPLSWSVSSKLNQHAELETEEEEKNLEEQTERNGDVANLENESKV
Starred values were filed as active, the others as inactive. The full list was thinned out, with hits kept by preference.

Results for COc1ccccc1N1CCN(c2ccnc(SCC(=O)Nc3c(C)cc(C)cc3C)n2)CC1 ?
GIRK2 activ: inactive

How did COc1ncc(NC(=O)c2c(F)cccc2Cl)cn1 do in these assays?
GIRK2 activ: inactive

How did COc1nn(C)cc1C(=O)Nc1nnc(SCC(N)=O)s1 do in these assays?
GIRK2 activ: inactive

How did COc1ccc(-c2cc3ccc4c(c3oc2=O)CN(Cc2cccnc2)CO4)cc1OC do in these assays?
GIRK2 activ: inactive

How did CCc1cc2c(=O)[nH]c(C(C)C)nc2s1 do in these assays?
GIRK2 activ: inactive

What do the screens show for `CSc1cccc(NC(=O)Cn2nc3c(Oc4cc(C)cc(C)c4)nccn3c2=O)c1`?
GIRK2 activ: inactive

Results for COc1ccccc1N1C(=O)N(c2ccc(Br)cc2)C2CS(=O)(=O)CC21 (stereo not given) ?
GIRK2 activ: inactive

How did COc1cc(OC)c(NC(=O)c2nnn(-c3ccccc3C)c2-c2ccncc2)cc1Cl do in these assays?
GIRK2 activ: active

Results for O=S(=O)(Cc1ccccc1)N1CCN(CC(O)c2ccco2)CC1 (stereo not given) ?
GIRK2 activ: inactive

What do the screens show for `CN(C)CC1CSCCCN1C(=O)NCc1ccc(F)cc1` (stereo not given)?
GIRK2 activ: inactive

How did COc1ccc(CC(C)(O)CNC(=O)Nc2ccccc2OC)cc1 (stereo not given) do in these assays?
GIRK2 activ: inactive

Results for CC(C)OCCCNc1nc2c(c(=O)n(Cc3ccccc3)c(=O)n2C)n1C ?
GIRK2 activ: inactive

What do the screens show for `CSc1ccc(CNC(=O)c2nnn(-c3ccccc3C)c2-c2ccncc2)cc1`?
GIRK2 activ: inactive

Results for CCCCCCCC(=O)C1=C2C=C3C=C(/C=C\C(=O)O)N(C4C(O)OC(CCCCCCCCCCCCCCCC(C)(O)C(=O)O)C(O)C4O)C=C3C(=O)C2(C)OC1=O (stereo not given) ?
GIRK2 activ: inactive

Results for O=C(CSc1nc2[nH]ncc2c(=O)n1-c1ccccc1)Nc1nsc(-c2ccc(Cl)cc2)n1 ?
GIRK2 activ: inactive

How did CCOc1ccc(-c2noc(CN3N=NC4C(=O)N(c5cccc(Cl)c5)C(=O)C43)n2)cc1OC (stereo not given) do in these assays?
GIRK2 activ: inactive

How did CC(=O)N1CCc2cc(S(=O)(=O)N3CCN(c4ccc5nnc(C)n5n4)CC3)ccc21 do in these assays?
GIRK2 activ: inactive

Results for CCOc1ccccc1NC(=O)Cn1nc2c(-c3nc(-c4ccc(C)cc4)no3)cccn2c1=O ?
GIRK2 activ: inactive

How did O=C(NCc1ccccn1)C1CCN(c2ccc(-c3ccccc3)nn2)CC1 do in these assays?
GIRK2 activ: inactive

Results for COc1ccc(NC(=O)c2nnn(-c3ccccc3C)c2-c2ccncc2)c(C)c1 ?
GIRK2 activ: active

Results for CCCCOc1ccc(C(=O)N(Cc2ccco2)c2nc3ccc(S(C)(=O)=O)cc3s2)cc1 ?
GIRK2 activ: inactive

Results for Cc1cc(NC(=O)CSc2nnc(-c3ccc(=O)n(C)c3)n2C)no1 ?
GIRK2 activ: inactive

Results for COCCn1c(-c2ccc([N+](=O)[O-])cc2)nc2c(c(=O)c3ccccc3n2C)c1=O ?
GIRK2 activ: inactive

How did CCN(CC)c1ccc(-c2noc(CN3CCSCC3)n2)cn1 do in these assays?
GIRK2 activ: inactive

Results for COc1ccc(OC)c(CNC(=O)CCc2nnc3ccc(-c4ccc(C)c(C)c4)nn23)c1 ?
GIRK2 activ: inactive

How did Cc1csc(NC(=O)c2nnn(-c3ccccc3Cl)c2-c2ccccn2)n1 do in these assays?
GIRK2 activ: active

How did CN1CCN(NC(=O)C(c2ccccc2)n2cccc2)CC1 (stereo not given) do in these assays?
GIRK2 activ: inactive

What do the screens show for `O=C(NCC1(c2ccc(F)cc2)CCOCC1)NC1CCCCCC1`?
GIRK2 activ: inactive

How did COCCn1c(=O)c2c(nc3n(-c4cc(C)ccc4C)c(C)cn23)n(C)c1=O do in these assays?
GIRK2 activ: inactive

Results for CCOC(=O)C1=C(C)N=c2s/c(=C/c3c(C)nn(C)c3C)c(=O)n2C1c1ccccc1 (stereo not given) ?
GIRK2 activ: active

What do the screens show for `COc1ccccc1-n1nnc(C(=O)NCc2nc3ccccc3n2C)c1-c1ccccn1`?
GIRK2 activ: inactive

Results for COC(=O)N1CCc2ccc(Br)cc2C1C(=O)Nc1ccc(SC)cc1 (stereo not given) ?
GIRK2 activ: inactive

Results for Cn1nc(-c2ccccc2)cc1C(=O)NCCCn1ncccc1=O ?
GIRK2 activ: inactive

What do the screens show for `O=C(c1cnccn1)N1CCN(C(=O)C2CC2c2ccccc2)CC1` (stereo not given)?
GIRK2 activ: inactive

Results for CCOc1ccc(-c2nc(SCC(=O)NCCCOC)c(-c3ccccc3)[nH]2)cc1OC ?
GIRK2 activ: inactive

How did CCn1c(=O)c2c(nc3n(-c4ccccc4OC)c(-c4ccccc4)cn23)n(C)c1=O do in these assays?
GIRK2 activ: active

What do the screens show for `CCOC(=O)c1cn[nH]c1S(=O)(=O)Nc1cccc(CC)c1`?
GIRK2 activ: inactive

Results for O=C(Nc1nccs1)c1nnn(-c2ccccc2)c1-c1ccccn1 ?
GIRK2 activ: inactive

What do the screens show for `COc1cc(/C=C2/SC(=S)N(c3ccccc3Cl)C2=O)ccc1O`?
GIRK2 activ: active

Results for Cc1cccc(N2C(=O)N(c3ccc(Br)cc3)C3CS(=O)(=O)CC32)c1 (stereo not given) ?
GIRK2 activ: inactive

What do the screens show for `Cc1cc(NC(=O)c2cc(=O)c3ccccc3o2)n(-c2nc3c(cnn3-c3ccccc3)c(=O)[nH]2)n1`?
GIRK2 activ: inactive

Results for O=C(c1cc(=O)c(OCc2ccccc2)co1)N1CCN(Cc2ccccc2)CC1 ?
GIRK2 activ: inactive

What do the screens show for `COc1ccccc1-c1c(C)oc2c3c(ccc2c1=O)OCN(Cc1ccco1)C3`?
GIRK2 activ: inactive

How did O=S(=O)(c1ccc2c(c1)OCCO2)N1CCN(c2cc(N3CCCC3)ncn2)CC1 do in these assays?
GIRK2 activ: inactive

Results for Cc1ccc(C)c(NC(=O)c2ccc(S(=O)(=O)N3CC(C)CC(C)C3)cc2)c1 (stereo not given) ?
GIRK2 activ: inactive

Results for COc1ccccc1-n1c(-c2ccccc2)cn2c3c(=O)n(CC(C)=O)c(=O)n(C)c3nc12 ?
GIRK2 activ: inactive

How did CCOC(=O)c1cn[nH]c1S(=O)(=O)N1CCN(c2cccc(C)c2)C(C)C1 (stereo not given) do in these assays?
GIRK2 activ: active

What do the screens show for `Cc1ccc2nc(N(CCCn3ccnc3)C(=O)c3ccc(Cl)s3)sc2c1`?
GIRK2 activ: inactive

Results for COc1cc(/C=C2\SC(=S)N(c3ccc(O)cc3)C2=O)ccc1O ?
GIRK2 activ: inactive

How did COc1cccc(OC)c1C(=O)NCc1sc(-c2ccccc2)nc1C do in these assays?
GIRK2 activ: inactive

What do the screens show for `COc1cccc(C(=O)Nc2ccc(Cn3cnc(C(=O)Nc4ccccc4C)c3)cc2)c1`?
GIRK2 activ: inactive

Results for CCOC(=O)c1cn[nH]c1S(=O)(=O)N1CCN(c2ccc(C(C)=O)cc2)CC1 ?
GIRK2 activ: inactive

How did CC(C)=CCC/C(C)=C/CC/C(C)=C/CC12OC1C(O)C(C)=CC2=O (stereo not given) do in these assays?
GIRK2 activ: inactive

What do the screens show for `CCC(C)n1c(C)cn2c3c(=O)n(CCC(C)C)c(=O)n(C)c3nc12` (stereo not given)?
GIRK2 activ: inactive

What do the screens show for `C=Cc1ccc(Cn2nc3c(S(=O)(=O)N4CCN(c5ccc(F)cc5)CC4)cccn3c2=O)cc1`?
GIRK2 activ: inactive

How did O=C(c1cnn2c(-c3ccc(Cl)cc3)ccnc12)N1CCN(c2ccccc2)CC1 do in these assays?
GIRK2 activ: inactive

What do the screens show for `Cc1cccc(-c2noc(C3CCN(CC(=O)Nc4cc(C)ccc4C)CC3)n2)c1`?
GIRK2 activ: inactive

Assay outcomes from PubChem.
